Assay results: PubChem BioAssay AID434955 (Southern Research Specialized Biocontainment Screening …, 2010)
Values joined by “and” are separate entries in the source; they are usually repeats but may differ in a detail not shown here. Equal values may be shown once. The whole screen tested about 330,000 compounds, of which about 880 (0.27%) were called active. Inconclusive results (about 1%) are left out. No rule for the calls is given here. The list is a sample of the results.

Experiment: beta-lactam sensitization of Mtb H37Rv, H37Rv (AID 434955);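 also: growth measured after seven days incubation then overnight dye step; 0% = bacteria only wells and 100% = bacteria with antibiotic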
Settings: M. tuberculosis H37Rv growth with meropenem, percent inhibition, at 25 µM
[1] = measured here: primary screen without meropenem

In the case of `CCOc1ccc2ccccc2c1/C=N/NC(=O)c1c(C)cc(C)[nH]c1=O`, the inhibition (stronger effect = higher value) is reported as -16.1% (inactive) and the inhibition [1] is reported as -1.48%.
For `O=C(NCCCCCCCCCNC(=O)C(F)(F)F)C(F)(F)F`, the inhibition (stronger effect = higher value) was 3.21% (inactive) and the inhibition [1] was 10.9%.
In the case of `O=C1CC2(CC(c3ccc(Cl)cc3)=NO2)C(=O)N1c1ccccc1` (configuration not stated), the inhibition (stronger effect = higher value) is reported as -4.42% (inactive) and the inhibition [1] is reported as -1.92%.
With `CCCCC1(C(=O)OCC)NC(c2ccc(O)cc2)C2C(=O)N(c3ccccc3)C(=O)C21` (configuration not stated) the inhibition (stronger effect = higher value) was -5.62% (inactive) and the inhibition [1] was -0.56%.
With `O=C(CCCNS(=O)(=O)c1cccc2nsnc12)NCCN1CCN(c2ccccc2F)CC1` the inhibition (stronger effect = higher value) was -11.3% (inactive) and the inhibition [1] was -10.3%.
With `CCOc1ccc(NC(=S)NC(=O)/C=C/c2ccc(OC)cc2)c([N+](=O)[O-])c1` the inhibition (stronger effect = higher value) was -1.27% (inactive) and the inhibition [1] was 1.54%.
For `CSc1ccccc1NC(=O)c1ccc2c(c1)CCN2S(C)(=O)=O`, the inhibition (stronger effect = higher value) was -1.11% (inactive) and the inhibition [1] was -0.34%.
In the case of `CCOC(=O)c1c(S(=O)(=O)Nc2ccc(CN3CCC(C)CC3)cc2)c(C)n(C)c1C`, the inhibition (stronger effect = higher value) is reported as -2.23% (inactive) and the inhibition [1] is reported as 3.26%.
In the case of `Cc1ccc(S(=O)(=O)N2CCC(C(=O)OCC(=O)N(C)c3ccccc3)CC2)cc1C`, the inhibition (stronger effect = higher value) is reported as -8.73% (inactive) and the inhibition [1] is reported as -4.4%.
For `CC(=O)NC1(c2ccc(F)cc2)CCN(C(=O)c2c(F)cccc2F)CC1`, the inhibition (stronger effect = higher value) was 8.64% (inactive) and the inhibition [1] was 0.61%.
In the case of `O=C(NCC1CCCO1)C(C(=O)c1ccccc1)n1cc(Cl)ccc1=O` (configuration not stated), the inhibition (stronger effect = higher value) is reported as 6.75% (inactive) and the inhibition [1] is reported as -1.73%.
With `O=C(NCc1ccc(F)cc1)C1CCN(C(=O)Nc2ccc(F)cc2)CC1` the inhibition (stronger effect = higher value) was -23.9% (inactive) and the inhibition [1] was -6%.
With `CC(Nc1nc(C(F)(F)F)nc2ccccc12)c1cccs1` (configuration not stated) the inhibition (stronger effect = higher value) was 4.44% (inactive) and the inhibition [1] was 8.98%.
For `CCOC(=O)C1=C(CCc2ccccc2)NC(=O)NC1c1ccc2ccccc2c1` (configuration not stated), the inhibition (stronger effect = higher value) was 30% (inactive) and the inhibition [1] was 52.5%.
With `COc1ccccc1NC(=O)COC(=O)CNC(=O)C1CCCCC1` the inhibition (stronger effect = higher value) was -1.14% (inactive) and the inhibition [1] was -2.95%.
With `CN(C)Cc1ccccc1C1(O)c2ccccc2CSc2ccccc21` (configuration not stated) the inhibition (stronger effect = higher value) was -0.96% (inactive) and the inhibition [1] was 2.09%.
With `CCN(CC)CCn1c(=S)[nH]c2ncccc2c1=O` the inhibition (stronger effect = higher value) was -13.3% (inactive) and the inhibition [1] was -17.8%.
In the case of `CC(=O)Nc1ccc(N2C(=O)CC(Sc3nccc(C)n3)C2=O)cc1` (configuration not stated), the inhibition (stronger effect = higher value) is reported as -4.91% (inactive) and the inhibition [1] is reported as -1.37%.
For `CCOc1ccc(CNC(=O)CCC(=O)N2CCSc3ccccc32)cc1`, the inhibition (stronger effect = higher value) was -9.71% (inactive) and the inhibition [1] was -7.82%.
For `O=C(CCc1nc(-c2ccccc2)no1)Nc1cccc(C(=O)NC2CC2)c1`, the inhibition (stronger effect = higher value) was 1.26% (inactive) and the inhibition [1] was 4.5%.
With `COc1ccc(/C=N/n2c(C)cc(C)cc2=O)cc1` the inhibition (stronger effect = higher value) was 3.19% (inactive) and the inhibition [1] was -1.76%.
With `COC(=O)c1ccc(NS(=O)(=O)c2cc3c4c(c2)C(C)C(=O)N4CCC3)cc1` (configuration not stated) the inhibition (stronger effect = higher value) was -8.75% (inactive) and the inhibition [1] was -4.77%.
In the case of `CCC1CO/C(=C(\C(=C(Cl)Cl)N2CCOCC2)[N+](=O)[O-])N1` (configuration not stated), the inhibition (stronger effect = higher value) is reported as -17.5% (inactive) and the inhibition [1] is reported as -10.3%.
For `CCOC(=O)N1CCN(C(=O)C2CCN(S(C)(=O)=O)CC2)CC1`, the inhibition (stronger effect = higher value) was 2.13% (inactive) and the inhibition [1] was -5.28%.
For `O=c1[nH]c(=O)n(Cc2ccco2)c2c1C(C(F)(F)F)(C(F)(F)F)N=C(c1ccco1)N2`, the inhibition (stronger effect = higher value) was -12.9% (inactive) and the inhibition [1] was -21.1%.
With `O=c1c2ccccc2ncn1CCCCOc1ccccc1F` the inhibition (stronger effect = higher value) was -1.85% (inactive) and the inhibition [1] was 11.4%.
With `Cn1nc(C(F)(F)F)cc1C(=O)O` the inhibition (stronger effect = higher value) was -2.73% (inactive) and the inhibition [1] was 4.91%.
In the case of `O=C1CC2(CCCC2)Oc2ccc(Cl)cc21`, the inhibition (stronger effect = higher value) is reported as -2.7% (inactive) and the inhibition [1] is reported as -12.8%.
For `COc1ccc(C2C(C(C)=O)=C(O)C(=O)N2c2nccs2)cc1` (configuration not stated), the inhibition (stronger effect = higher value) was -8% (inactive) and the inhibition [1] was -1.43%.
In the case of `NC(=O)COC(=O)c1sc2cc(F)ccc2c1Cl`, the inhibition (stronger effect = higher value) is reported as 40.4% (inactive) and the inhibition [1] is reported as 37.9%.
For `O=C(NC(Cc1ccccc1)C(=O)O)/C(=C\c1ccccc1)NC(=O)c1ccco1` (configuration not stated), the inhibition (stronger effect = higher value) was -13.2% (inactive) and the inhibition [1] was -12.5%.
In the case of `CN1CCc2nc(SC(C(=O)O)c3ccccc3)c(C#N)c(-c3cccs3)c2C1` (configuration not stated), the inhibition (stronger effect = higher value) is reported as -5.45% (inactive) and the inhibition [1] is reported as -0.72%.
With `CCOc1cc(C)ccc1OCc1nnc(SCC(=O)Nc2cccc(C(=O)O)c2)n1-c1ccccc1` the inhibition (stronger effect = higher value) was -1.64% (inactive) and the inhibition [1] was -0.86%.
In the case of `CCOC(=O)c1ccc(NC(=O)C2CC(=O)N(c3ccc4c(c3)OCCO4)C2)cc1` (configuration not stated), the inhibition (stronger effect = higher value) is reported as -4.22% (inactive) and the inhibition [1] is reported as 4.56%.
In the case of `O=C(c1ccc(F)cc1)n1c(=S)nc2ccccn21`, the inhibition (stronger effect = higher value) is reported as -3.39% (inactive) and the inhibition [1] is reported as -1.53%.
For `CN1CCN(NC(=O)Nc2ccc(Br)cc2)CC1`, the inhibition (stronger effect = higher value) was 5.75% (inactive) and the inhibition [1] was 6.69%.
With `CC(=O)C1=C(C)NC(=O)NC1c1ccc2c(c1)OCO2` (configuration not stated) the inhibition (stronger effect = higher value) was -1.59% (inactive) and the inhibition [1] was 7.05%.
In the case of `COc1ccc(NC2CCCN(C(=O)c3ccncc3)C2)cc1` (configuration not stated), the inhibition (stronger effect = higher value) is reported as -5.62% (inactive) and the inhibition [1] is reported as 1.6%.
In the case of `Cc1cc(C)cc(N(CCC#N)C(=O)CN2C(=O)NC3(CCCC3)C2=O)c1`, the inhibition (stronger effect = higher value) is reported as -5.09% (inactive) and the inhibition [1] is reported as -6.67%.
In the case of `CC(C)N1CCC(NC(=O)Nc2ccccc2)CC1`, the inhibition (stronger effect = higher value) is reported as -9.18% (inactive) and the inhibition [1] is reported as -1.81%.
In the case of `Cc1ccc(NS(=O)(=O)c2ccc(-c3coc(C)n3)cc2)c(C)c1`, the inhibition (stronger effect = higher value) is reported as -2.05% (inactive) and the inhibition [1] is reported as 3.59%.
In the case of `COc1ccc(C(=O)NC(C)Cn2nc(C)cc2C)cc1OC1CCN(C(C)=O)CC1` (configuration not stated), the inhibition (stronger effect = higher value) is reported as -1.95% (inactive) and the inhibition [1] is reported as -5.6%.
For `COCCCNC(=O)Cc1ccc(-n2c(C)nc3cccnc32)cc1`, the inhibition (stronger effect = higher value) was -2.02% (inactive) and the inhibition [1] was -1.03%.
For `O=C(NCCC1=CCCCC1)c1ccc(-n2cncn2)cc1`, the inhibition (stronger effect = higher value) was 3.02% (inactive) and the inhibition [1] was 10.8%.
For `CC1CCN(S(=O)(=O)c2ccc(NC(=O)C3CC(=O)N(c4ccccc4)C3)cc2)CC1` (configuration not stated), the inhibition (stronger effect = higher value) was 1.58% (inactive) and the inhibition [1] was 6.16%.
With `COc1ccc(OC)c(NC(=O)c2cccc(S(=O)(=O)N3CCN(C(C)=O)CC3)c2)c1` the inhibition (stronger effect = higher value) was 1.25% (inactive) and the inhibition [1] was 1.6%.
In the case of `CCc1nn(CCCN2CCN(c3cccc(Cl)c3)CC2)c(=O)n1CCOc1ccccc1`, the inhibition (stronger effect = higher value) is reported as -2.61% (inactive) and 5.29% (inactive) and the inhibition [1] is reported as 51.1% and 50%.
With `COc1ccc(C)c(Cn2c(-c3nonc3N)nc3ccccc32)c1` the inhibition (stronger effect = higher value) was -3.23% (inactive) and the inhibition [1] was -5.86%.
For `C=CCSc1ccc(S(=O)(=O)N2CCN(C)CC2)cn1`, the inhibition (stronger effect = higher value) was -0.58% (inactive) and the inhibition [1] was 5.36%.
For `Cc1ccc(C(=O)NN(CCC#N)C2=NS(=O)(=O)c3ccccc32)cc1`, the inhibition (stronger effect = higher value) was -5.01% (inactive) and the inhibition [1] was -4.15%.
With `CC(NC(=S)NC1CCCCC1)C(c1ccccc1)N1CCOCC1` (configuration not stated) the inhibition (stronger effect = higher value) was -1.18% (inactive) and the inhibition [1] was -9.18%.
